# Assay outcomes: PubChem, National Center for Advancing Translational Sciences (NCATS)
# An excerpt weighted towards active compounds, which were near 2.5% of everything screened.
# Anesthetic bind – qHTS Assay for Identification of Novel General Anesthetics | apoferritin/1-aminoanthracene competitive binding, fluorescence | Potency, µM (top dose mostly 77.5 µM), actives largely listed as inhibitors | 0.074% of 350,000 active | AID 485281, 2010; also: nearly all actives have a fitted effect of over 20% in size
# Target sequence (P02791 2-175 limits assumed): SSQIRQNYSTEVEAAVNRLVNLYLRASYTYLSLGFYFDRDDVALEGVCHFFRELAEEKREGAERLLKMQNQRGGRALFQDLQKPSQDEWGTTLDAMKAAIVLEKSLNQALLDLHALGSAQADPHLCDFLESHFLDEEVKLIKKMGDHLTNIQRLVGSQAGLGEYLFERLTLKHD
#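 Horse-spleen apoferritin (10 uM) was mixed with 50% saturated 1-aminoanthracene in PBS, exposed to compounds for 10 min at room temperature, and read for fluorescence (ex 380 nm, em 535 nm). Competitive displacement was fitted with a four-parameter Hill equation.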
# pAkt inh – HTS Assay for Inhibitors of Akt Phophorylation: Primary Screen; 0.32% of 360,000 active; activity change, % for hits at 50 µM; Neuro2A IGF-stimulated pAkt S473 HTRF, 20 min; hits give low values; in the data active = activity change below about -80%; inconclusive = mostly about -51% to -80%
#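 Neuro2A cells in DMEM with 0.5% FBS, overnight at 37 deg C, given compound at single 50 µM final, then IGF (6 nM final) for 20 min at 37 deg C. Lysed; phospho-Akt Ser473 by HTRF after 24 h, 665/615 ratio.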
# CCT modulator – High-Throughput Screening for Modulators of Cytosolic Chaperonin Activity; purified chaperonin ATPase assay, HTRF ADP detection, 30 min; activity change, % (no concentration beside the values), hits read low; 0.3% of 360,000 active; in the data active = activity change below about -30%
#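 Enzyme 40 or 20 nM (batch-dependent) in Tris pH 7.4/KCl/MgCl2/DTT; cpd 76 uM single point; ATP 10 uM; 30 min 37 °C; Transcreener ADP HTRF detection, 30 min RT; ratio 665/615.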
# Mito fusion act – qHTS Assay for Small Molecule Inhibitors of Mitochondrial Division or Activators of Mitochondrial Fusion. S. cerevisiae fusion-defective mutant growth rescue, CellTiterGlo 48 h. Potency, µM (doses to about 46.1 µM), usual class: activators. 0.23% of 320,000 active; also: nearly all actives have a fitted effect of over 45% in size
#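 Luminescent cell viability in 1536-well qHTS format served as the measure of rescued growth in ts fusion-mutant S. cerevisiae cultured on non-fermentable YPEG for 48 hours at 37C.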
# aSyn rescue – qHTS of alpha-syn Inhibitors; Yeast expressing alpha-synuclein, growth rescue, BacTiter-Glo, 24 h; 0.14% of 370,000 active; Potency, µM (series often up to 46.1 µM), hits mostly activators; also: nearly all actives have a fitted effect of over 65% in size
#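 Screening used galactose-induced yeast with toxic alpha-synuclein levels, exposed to compound for 24 hr at 30 deg C. Cell growth, read with BacTiter-Glo luminescence, gave the measured signal.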
# TDP-43 yeast inh – qHTS of TDP-43 Inhibitors; 1.8% of 410,000 active; Potency, µM (titrated, usually from 46.1 µM), usual class: activators; TDP-43 expressing yeast growth rescue, BacTiter-Glo, 24 h; also: nearly all actives have a fitted effect of over 50% in size
#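 Galactose-induced TDP-43 yeast, OD600=0.02, compound pinned; 24 hr, 30 deg C; BacTiter-Glo luminescence for growth. Inhibitors of TDP-43 toxicity read as activators.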
# A number is an active result; n = inactive; u = inconclusive; x = not tested or not shown; [ ] = another dose, or the depositor's remark. Unless noted, calls follow the shape of the dose curve; as a rule, active = well fitted curve in the direction sought with a large enough effect; inconclusive = small, poorly fitted or top-dose-only effect, or another doubt; inactive = no such curve, though single readings can be large; an effect the other way counts as inactive or inconclusive.
SMILES,Anesthetic bind,pAkt inh,CCT modulator,Mito fusion act,aSyn rescue,TDP-43 yeast inh
CC1(C(=O)NS(=O)(=O)c2ccccc2)CCN1C(=O)C1(c2ccc(Cl)cc2)CC1 (stereo not drawn),x,x,n,x,n,u
O=C(Cn1ncc(Cl)c(Cl)c1=O)c1ccc2c(c1)OCCO2,x,n,n,x,u,22µM
CN(CCCN(Cc1ccc(Cl)cc1)c1ccc(Br)cn1)C(=S)NCCCc1cnc[nH]1,x,x,x,x,n,x
COCC(=O)n1nc(NCc2ccc(OC)cc2)nc1NCc1ccc(OC)cc1,n,n,n,n,n,18µM
O=[N+]([O-])c1ccc(Nc2nc(NCCO)nc(N3CCCC3)n2)cc1,n,n,n,n,n,n
COc1cc2c(cc1OC)/C(=C/C(=O)c1ccc(F)cc1)NCC2,n,n,n,n,n,10µM
NC(=S)NN=C1c2ccccc2-c2ccccc21,n,n,n,n,n,17.8µM
CC1(Cc2cccc(C(F)(F)F)c2)C(=O)Nc2c(Cl)ccc(Cl)c21 (stereo not drawn),x,n,n,x,n,n
CC(=O)c1ccccc1OC(=O)c1ccc([N+](=O)[O-])o1,n,n,n,n,u,10µM
CCOc1ccc(Nc2ncnc3c2nc2n3CCCCC2)cc1,n,x,x,x,x,13µM
CCc1sc(C(=O)Nc2nc(-c3ccccn3)cs2)cc1C,x,n,n,x,4.5µM,u
O=C(c1ccc2c(=O)n(CCc3ccccc3)c(=O)[nH]c2c1)N1CCN(C(=O)c2ccco2)CC1,x,x,x,x,n,x
CSc1nc(-c2ccccc2)nn1S(=O)(=O)c1ccccc1,n,n,-50.3,n,n,n
COC(=O)/C=C\CCc1coc(/C=C\CNC(=O)OC)n1,n[15.3 µM],x,x,x,x,x
COc1ccc2oc(-c3ccccc3)c(C(N)=O)c2c1,n,n,n,n,n,12.6µM
Cc1ccc(C)c(N2CCN(C(=O)C3CCCN(S(=O)(=O)c4c(C)[nH]c(=O)[nH]c4=O)C3)CC2)c1 (stereo not drawn),n,n,n,n,n,n
Cc1nn(C)c(C(=O)Nc2ccc(S(=O)(=O)NC34CC5CC(CC(C5)C3)C4)cc2)c1Br,n,n,n,n,22µM,n
O=C(/C=C/c1ccc(Cl)cc1)NCc1cccs1,n,n,n,n,n,n
CCCCCCC#Cc1cc(OC)c(OC)cc1C(N1CC(C)c2ccccc21)N1CC(C)c2ccccc21 (stereo not drawn),n[15.3 µM],x,x,x,x,x
CCCCCCCC/C=C\CCCCCCCC(=O)NCCc1ccc(O)c(O)c1,x,n,n,u,u,22µM
CCOC(=O)c1c(-c2ccccc2)nnn1-c1nc(OCC)nc(N2CCCCC2)n1,n,n,n,n,n,22.4µM
Oc1ccccc1CNc1cccc2cccnc12,u,n,n,n,n,14µM
CCCCOc1ccc(C(=O)NCC2(N3CCN(C)CC3)CCCCC2)cc1,n,x,x,x,x,n
CN1/C(=C\C(=O)c2ccco2)C(C)(C)c2ccccc21,n,n,n,n,n,n
COc1ccccc1N1CCN(c2ncnc3c2nc2n3CCCC2)CC1,n,x,x,x,x,35µM
SMILES,Anesthetic bind,pAkt inh,CCT modulator,Mito fusion act,aSyn rescue,TDP-43 yeast inh
Cc1cccc(-n2cnc(C(=O)O)c2)n1,n,n,n,14.1µM,n,n
CC(c1ccco1)N(C(=O)c1cccc(Br)c1)c1ccccn1 (stereo not drawn),n,n,n,n,n,n
Cc1nc(N2CCN(c3ccccc3)CC2)nc2c1C(=O)CCC2,n,n,n,n,n,13µM
CS(=O)(=O)c1ccc(C(=O)OCc2nnc(-c3ccc(Cl)cc3)o2)cc1[N+](=O)[O-],n,n,n,n,n,18µM
Oc1cc(Nc2ccc(N3CCCCC3)cc2)cc2cccnc12,x,x,x,n,x,x
CC(=O)n1c(-c2ccccc2)c(-c2ccccc2)n(C)c1=O,x,n,n,x,n,12.6µM
